SIRT5 block: sirtuin-5 (human) deacylase inhibition | actives 1.1% (n = 330,000) | Purified SirT5, succinyl-peptide AMC, trypsin-coupled fluorescence | Q9NXA8 | inhibition, % at 15 µM; in the data active = inhibition above about 15%; inconclusive = no clear call, values can overlap the other calls
PDI inh: inhibitors of human protein disulfide isomerase; P07237; PDI insulin aggregation turbidity, A650, 90 min; inhibition, % at 10 µM; actives 0.052% (n = 350,000); AID 588391;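 active = mean inhibition across replicates of 30% or more, whatever share of single replicates reach that level; inconclusive = mean inhibition below 30% while every single replicate reaches 30%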
Target sequence (P07237 whole entry, looked up): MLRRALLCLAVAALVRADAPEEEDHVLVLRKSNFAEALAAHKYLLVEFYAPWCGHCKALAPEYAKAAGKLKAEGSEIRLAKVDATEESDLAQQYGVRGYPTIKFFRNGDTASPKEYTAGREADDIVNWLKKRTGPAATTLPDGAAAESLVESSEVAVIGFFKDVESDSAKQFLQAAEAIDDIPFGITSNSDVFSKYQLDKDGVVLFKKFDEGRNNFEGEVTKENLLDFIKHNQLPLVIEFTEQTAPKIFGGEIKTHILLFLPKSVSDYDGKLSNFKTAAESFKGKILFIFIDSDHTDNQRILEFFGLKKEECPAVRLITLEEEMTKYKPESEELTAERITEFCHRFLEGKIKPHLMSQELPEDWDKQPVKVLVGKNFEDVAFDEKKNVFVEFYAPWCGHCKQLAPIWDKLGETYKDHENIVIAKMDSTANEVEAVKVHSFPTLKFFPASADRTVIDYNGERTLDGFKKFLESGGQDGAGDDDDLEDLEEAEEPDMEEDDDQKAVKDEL
Rtt109 Vps75: C. albicans Rtt109 histone acetyltransferase inhibition; purified Rtt109/Vps75, ThioGlo CoA-SH fluorescence, 4 h; inhibition, % at 34.9 µM; AID 540336; actives 0.16% (n = 330,000);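 active = inhibition of at least 50% in every replicate; inconclusive = best replicate reaches 50% inhibition but some replicates fall short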
ERp5 block: ERp5 (human) disulfide isomerase inhibition; Q15084; ERp5 insulin aggregation, absorbance 650 nm, 90 min; inhibition, % at 9.99 µM; actives 0.05% (n = 350,000); AID 651711;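 active = mean replicate inhibition above about 25%, with every replicate also reaching it, limit read from the data, passing the limit was not always enough; inconclusive = only one of those two criteria met; inactive = neither criterion met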
DENV2 CPE rescue: DENV2-induced cell death inhibition; actives 1.7% (n = 350,000); DENV2-infected cells, cytopathic effect rescue, plate reader; CPE inhibition, % at 9.99 µM; in the data active = CPE inhibition above about 20%, passing the limit was not always enough; inconclusive = no clear call, values can overlap the other calls; tested in BHK-21 cells
Each line names hits and unclear results; the compound was inactive in the other large screens. Most compounds without a hit are left out; they make up all but 2.3% or so of the library.

CN(C)C(=O)C[C@@H]1C[C@@H]2c3cc(NC(=O)c4ccc5c(c4)OCO5)ccc3O[C@@H]2[C@@H](CO)O1	none (no result: PDI inh, Rtt109 Vps75)
CCCC(=O)Nc1ccc2c(c1)C(=O)N(C)C[C@@H](OC)[C@H](C)CN(C(=O)CN1CCOCC1)[C@H](C)CO2	none (no result: PDI inh, Rtt109 Vps75)
O=C(C[C@H]1C[C@@H]2c3cc(NC(=O)NC4CCCCC4)ccc3O[C@@H]2[C@H](CO)O1)NCc1ccccn1	none (no result: PDI inh, Rtt109 Vps75)
Cc1nnc(NC(=O)CCn2c(=O)oc3ccc(Cl)cc32)s1	DENV2 CPE rescue 23
O=C(NCC[C@H]1CC[C@H](NC(=O)c2cnccn2)[C@H](CO)O1)Nc1ccc(Cl)cc1	none (no result: PDI inh, Rtt109 Vps75)
O=C(c1ccccc1F)N1C[C@H]2[C@@H](c3ccccc31)[C@@H](CO)N2CC1CCCCC1	SIRT5 block 27 (no result: PDI inh, Rtt109 Vps75)
C[C@H](CO)N1C[C@H](C)[C@H](CN(C)C(=O)Nc2ccccc2)Oc2ncc(C#CC(C)(C)O)cc2C1=O	DENV2 CPE rescue 26 (no result: PDI inh, Rtt109 Vps75)
O=C(CC1c2cc(F)ccc2C=C(c2ccsc2)N1c1ccc(C#CCCO)cc1)c1ccco1 (configuration not stated)	SIRT5 block 17 (no result: PDI inh, Rtt109 Vps75)
Cc1ccc(S(=O)(=O)Nc2ccc3c(c2)CC(=O)N([C@@H](C)CO)C[C@H](C)[C@H](CN(C)Cc2ccncc2)O3)cc1	none (no result: PDI inh, Rtt109 Vps75)
C[C@H](CO)N1C[C@H](C)[C@@H](CN(C)Cc2ccc3c(c2)OCCN3C)OCc2ccccc2-c2c(n(C)c3ccccc23)C1=O	DENV2 CPE rescue 37 (no result: PDI inh, Rtt109 Vps75)
O=C(COC(=O)c1n[nH]c(=O)c2ccccc12)Nc1ccccc1	SIRT5 block 19
O=C(O)C(c1ccccc1)N1C(=O)/C(=C/c2cccs2)SC1=S (configuration not stated)	ERp5 block inconclusive
Cc1noc(C)c1NC(=O)N(C)C[C@H]1Oc2ccc(NS(C)(=O)=O)cc2C(=O)N([C@@H](C)CO)C[C@@H]1C	none (no result: PDI inh, Rtt109 Vps75)
C[C@@H]1CN([C@@H](C)CO)C(=O)c2cccc(NC(=O)c3ccc(-c4nccs4)cc3)c2O[C@@H]1CN(C)Cc1ccc(Oc2ccccc2)cc1	none (no result: PDI inh, Rtt109 Vps75)
O=C(Nc1ccc(Cl)cc1)N[C@H]1CC[C@@H](CCn2cc(Cc3ccccc3)nn2)O[C@H]1CO	DENV2 CPE rescue 46 (no result: PDI inh, Rtt109 Vps75)
O=C(Nc1ccnn1C1CCN(Cc2ccc(Cl)cc2)CC1)C1CCCC1	none
CCN(CC)S(=O)(=O)c1cccc(C(=O)NCC2(N3CCOCC3)CCCCC2)c1	DENV2 CPE rescue 95
O=C(C[C@H]1C=C[C@@H](NC(=O)CC2CC2)[C@@H](CO)O1)NCC(F)(F)F	none (no result: PDI inh, Rtt109 Vps75)
O=C(NCC[C@@H]1CC[C@@H](NS(=O)(=O)c2ccc(Oc3ccccc3)cc2)[C@@H](CO)O1)C1CC1	none (no result: PDI inh, Rtt109 Vps75)
COC(=O)N/N=C/c1cn(Cc2ccccc2Cl)c2ccccc12	none
CNC(=O)C[C@H]1CC[C@@H]2[C@H](COc3ccc(NC(=O)c4cc(C)on4)cc3C(=O)N2C)O1	none (no result: SIRT5 block, PDI inh, Rtt109 Vps75, ERp5 block)
C[C@H](CO)N1C[C@H](C)[C@@H](CN(C)S(=O)(=O)c2ccc(Cl)cc2)Oc2ccc(NC(=O)C3CC3)cc2CC1=O	DENV2 CPE rescue 30 (no result: PDI inh, Rtt109 Vps75)
CO[C@@H]1CN(C)C(=O)c2cc(NC(=O)Nc3ccccc3)ccc2OC[C@@H](C)N(CC2CC2)C[C@H]1C	none (no result: PDI inh, Rtt109 Vps75)
Cc1noc(C)c1S(=O)(=O)Nc1ccc2c(c1)C(=O)N([C@H](C)CO)C[C@H](C)[C@H](CN(C)S(=O)(=O)c1c(C)noc1C)OCCCC[C@H](C)O2	none (no result: PDI inh, Rtt109 Vps75)
C[C@H]1CN([C@@H](C)CO)C(=O)c2cc(NS(=O)(=O)c3ccc(F)cc3)ccc2O[C@H]1CN(C)Cc1ccccc1	DENV2 CPE rescue 47 (no result: PDI inh, Rtt109 Vps75)
CSc1nc(N)nc2c1ncn2CC(=O)NCc1ccc2c(c1)OCO2	SIRT5 block 21
CCCC(=O)Nc1ccc2c(c1)OC[C@@H](C)N(C(=O)c1ccccn1)C[C@H](C)[C@H](OC)CN(C)C2=O	none (no result: PDI inh, Rtt109 Vps75)

Compound activity as filed in PubChem.
